# Where “and” joins values, the source holds several entries; their conditions need not be identical. Equal entries are not always repeated. Records with an inconclusive call do not appear. A call without a number means that no potency is given here. Where a structure was tested more than once in an assay, its records may differ in their call. Calls of active or inactive are those of the source. Unless noted, the call rests on the fitted dose curve; in most records, active means well fitted curve in the direction sought with a large enough effect in the repeat runs; inconclusive means weak or mixed curves; inactive means no such curve, though single readings can be large; an effect the other way counts as inactive or inconclusive.
# Key:
# [1] = molecular target: Peroxisome proliferator-activated receptor delta (Homo sapiens) (UniProt Q03181); test: qHTS assay to identify small molecule agonists of the peroxisome proliferator-activated receptor delta (PPARd) signaling pathway (AID 743212; calls by dose curve)
# In short: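 Quantitative high-throughput agonist screen in a HEK293H beta-lactamase reporter line under UAS control. Compounds in DMSO, at 37 C. Fluorescence read after 2 h with FRET substrate at room temperature.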
# [2] = molecular target: Peroxisome proliferator-activated receptor delta (Homo sapiens) (UniProt Q03181); test: qHTS assay to identify small molecule antagonists of the peroxisome proliferator-activated receptor delta (PPARd) signaling pathway (AID 743215; active means well fitted inhibition curve with a large enough effect in the signal ratio in the repeat runs, not every such curve was filed as active; the % refers to the signal ratio;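 further: cells stimulated with agonist L165041 at 300 nM final during compound exposure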; further: potency means the concentration at half of the fitted maximal effect)
# In short: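 Read-out is beta-lactamase FRET fluorescence, measured 2 h after substrate addition at room temperature. Beforehand, UAS-bla HEK293H cells carrying the PPARd reporter were exposed to compounds with L165041 at 300 nM final for 17 h at 37 C.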
# [3] = qHTS assay to identify small molecule agonists of the farnesoid-X-receptor (FXR) signaling pathway - cell viability counter screen (AID 743218); further: nearly all actives have a fitted effect of over 45% in size; further: potency means the concentration at half of the fitted maximal effect
# In short: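 HEK 293T FXR-bla cells; 5 h pre-incubation, 16 h compound exposure at 37 C; LiveBLAzer substrate 2 h RT, then CellTiter-Glo 30 min RT, luminescence.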
# [4] = molecular target: Vitamin D3 receptor (Homo sapiens) (UniProt P11473); test: qHTS assay to identify small molecule antagonists of the vitamin D receptor (VDR) signaling pathway (AID 743223; active means well fitted inhibition curve with a large enough effect in the signal ratio in the repeat runs, not every such curve was filed as active; the % refers to the signal ratio)
# In short: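 VDR-bla cells were treated with compound plus 3 nM final 1alpha,25-dihydroxyvitamin D3 for 16 h at 37C. Beta-lactamase reporter read by B/G FRET substrate fluorescence after 2 h at room temperature. qHTS format.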
# [5] = qHTS assay to identify small molecule antagonists of the retinoid-related orphan receptor gamma (ROR-gamma) signaling pathway - cell viability counter screen (AID 1159520); further: nearly all actives have a fitted effect of over 50% in size; further: potency means the concentration at half of the fitted maximal effect
# In short: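 Tet-on ROR gamma CHO cells were given compounds for 2 hr, then doxycycline hyclate at 1 uM final, and incubated 16 hr at 37 C. Viability was measured as ATP content by CellTiter-Glo luminescence.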
# [6] = molecular target: Nuclear receptor ROR-gamma (Homo sapiens) (UniProt P51449); test: qHTS assay to identify small molecule antagonists of the retinoid-related orphan receptor gamma (ROR-gamma) signaling pathway (AID 1159521; further: nearly all actives have a fitted effect of over 50% in size; further: potency means the concentration at half of the fitted maximal effect)
# In short: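 Tet-on ROR-gamma CHO cells with ROR response element-luciferase reporter; compounds added 2 hr before 1 uM doxycycline induction, then 16 hr at 37 C. Antagonism scored as decreased ONE-Glo luminescence.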
# [7] = qHTS assay to identify small molecule agonists of the AP-1 signaling pathway - cell viability counter screen (AID 1159525; calls by dose curve; further: nearly all actives have a fitted effect of over 55% in size)
# In short: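 AP-1-bla ME-180 cells in Opti-MEM with 0.5% dialyzed FBS, compound exposure 5 h at 37 C in 15-point titration. Viability read in the same wells as ATP content by CellTiter-Glo luminescence, normalised to tetra-n-octylammonium bromide and DMSO controls.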
# [8] = qHTS assay to identify small molecule agonists of the AP-1 signaling pathway (AID 1159526; calls by dose curve)
# [9] = molecular target: Retinoic acid receptor RXR-alpha (Homo sapiens) (UniProt P19793); test: qHTS assay to identify small molecule agonists of the RXR signaling pathway (AID 1159527; calls by dose curve; further: nearly all actives have a fitted effect of over 35% in size)
# In short: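 GeneBLAzer RXR-alpha-UAS-bla HEK 293T cells in 2% charcoal-stripped FBS medium were exposed to compounds for 16 hr at 37 C in agonist mode. Beta-lactamase reporter read as 460/530 nm FRET ratio after 2 hr substrate loading.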
# [10] = qHTS assay to identify small molecule antagonists of the farnesoid-X-receptor (FXR) signaling pathway - cell viability counter screen (AID 743221; active means well fitted cell-killing curve with a large enough effect in the repeat runs, not every such curve was filed as active; further: nearly all actives have a fitted effect of over 50% in size; further: potency means the concentration at half of the fitted maximal effect)
# In short: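 GeneBLAzer FXR-UAS-bla HEK 293T cells, compound plus chenodeoxycholic acid (50 uM final), 16 h at 37 C. CellTiter-Glo added to the same wells after the beta-lactamase read; luminescence read after 30 min at room temperature as viability.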
# [11] = qHTS assay to identify small molecule agonists of the peroxisome proliferator-activated receptor delta (PPARd) signaling pathway - cell viability counter screen (AID 743211); further: nearly all actives have a fitted effect of over 55% in size; further: potency means the concentration at half of the fitted maximal effect
# In short: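 PPARd-bla HEK293H cells (3000/well) were pre-incubated 5 h at 37 C, then exposed to compound for 17 h at 37 C. After 2 h with LiveBLAzer substrate, CellTiter-Glo was added to the same wells; luminescence read after 30 min at room temperature.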
# [12] = molecular target: Vitamin D3 receptor (Homo sapiens) (UniProt P11473); test: qHTS assay to identify small molecule agonists of the vitamin D receptor (VDR) signaling pathway (AID 743222; calls by dose curve)
# In short: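 VDR-bla cells, 2,000/well; 4 h preincubation 37C; cpd (DMSO) 16 h; LiveBLAzer B/G substrate 2 h RT; fluorescence intensity read.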
# [13] = qHTS assay to identify small molecule antagonists of the vitamin D receptor (VDR) signaling pathway - cell viability counter screen (AID 743225); further: nearly all actives have a fitted effect of over 50% in size; further: potency means the concentration at half of the fitted maximal effect
# In short: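 VDR-UAS-bla HEK 293T cells were plated and incubated 4 h at 37C, then dosed with compound plus 3 nM (final) 1-alpha,25-dihydroxyvitamin D3 for 16 h. After the 2 h beta-lactamase read, viability in the same wells was read as CellTiter-Glo luminescence after 30 min at room temperature.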
# [14] = qHTS assay to identify small molecule agonists of the endoplasmic reticulum stress response signaling pathway (AID 1159516; active means well fitted activation curve with a large enough effect in the signal ratio in the repeat runs, not every such curve was filed as active; the % refers to the signal ratio)
# In short: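 Read-out is beta-lactamase cleavage of a FRET substrate (405 nm excitation; 460 and 530 nm emissions) in ESRE-bla HeLa cells after a 5 hr compound exposure at 37 C. Substrate incubation ran 2 hr at room temperature.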
# [15] = qHTS assay to identify small molecule antagonists of the peroxisome proliferator-activated receptor delta (PPARd) signaling pathway - cell viability counter screen (AID 743213); further: nearly all actives have a fitted effect of over 50% in size
# In short: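 HEK293H PPARd UAS-bla cells, 5 h pre-incubation, compound + L165041 300 nM final, 17 h 37 C; B/G FRET substrate 2 h RT; then CellTiter-Glo 30 min RT, luminescence.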
# [16] = qHTS assay to identify small molecule agonists of the vitamin D receptor (VDR) signaling pathway - cell viability counter screen (AID 743224); further: nearly all actives have a fitted effect of over 50% in size; further: potency means the concentration at half of the fitted maximal effect
# In short: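 Luminescence from CellTiter-Glo, read after 30 min at room temperature, reports viability of VDR-bla cells treated with compounds for 16 h at 37C in the wells used for the beta-lactamase FRET read.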
# [17] = qHTS assay to identify small molecule agonists of the endoplasmic reticulum stress response signaling pathway - cell viability counter screen (AID 1159517; calls by dose curve; further: nearly all actives have a fitted effect of over 50% in size; further: potency means the concentration at half of the fitted maximal effect)
# In short: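 Counter-screen wells were identical to the reporter wells. Cells were plated at 1,500 per well and dosed for 5 hr, then read for luminescence 30 min after CellTiter-Glo addition.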
# [18] = molecular target: Bile acid receptor (Homo sapiens) (UniProt Q96RI1); test: qHTS assay to identify small molecule antagonists of the farnesoid-X-receptor (FXR) signaling pathway (AID 743217; active means well fitted inhibition curve with a large enough effect in the signal ratio in the repeat runs, not every such curve was filed as active; the % refers to the signal ratio)
# In short: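 HEK 293T FXR-UAS-bla, 5000 cells/well; compound + CDCA 50 uM final; 16 h, 37 °C; B/G FRET substrate 2 h RT; fluorescence.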
# [19] = molecular target: Bile acid receptor (Homo sapiens) (UniProt Q96RI1); test: qHTS assay to identify small molecule agonists of the farnesoid-X-receptor (FXR) signaling pathway (AID 743220; active means well fitted activation curve with a large enough effect in the signal ratio in the repeat runs, not every such curve was filed as active; the % refers to the signal ratio)
# In short: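 Beta-lactamase reporter under UAS control in GeneBLAzer FXR HEK 293T cells (5000/well) measured with LiveBLAzer FRET substrate after 2 h at room temperature. Compound exposure lasted 16 h at 37C.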
# Sequence of Peroxisome proliferator-activated receptor delta (Homo sapiens) (Q03181 whole entry, looked up): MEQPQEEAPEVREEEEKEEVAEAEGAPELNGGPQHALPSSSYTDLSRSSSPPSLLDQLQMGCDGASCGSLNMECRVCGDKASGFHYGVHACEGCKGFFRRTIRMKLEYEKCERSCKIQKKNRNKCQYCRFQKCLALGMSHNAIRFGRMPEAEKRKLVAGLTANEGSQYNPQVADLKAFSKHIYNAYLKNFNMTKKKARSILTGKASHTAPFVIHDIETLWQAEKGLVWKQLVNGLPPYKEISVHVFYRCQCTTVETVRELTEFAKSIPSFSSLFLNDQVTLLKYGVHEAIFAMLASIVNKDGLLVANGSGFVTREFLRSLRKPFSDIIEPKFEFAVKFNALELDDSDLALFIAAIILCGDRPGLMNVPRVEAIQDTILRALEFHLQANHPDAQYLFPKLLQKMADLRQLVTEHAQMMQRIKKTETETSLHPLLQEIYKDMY
# Sequence of Vitamin D3 receptor (Homo sapiens) (P11473 whole entry, looked up): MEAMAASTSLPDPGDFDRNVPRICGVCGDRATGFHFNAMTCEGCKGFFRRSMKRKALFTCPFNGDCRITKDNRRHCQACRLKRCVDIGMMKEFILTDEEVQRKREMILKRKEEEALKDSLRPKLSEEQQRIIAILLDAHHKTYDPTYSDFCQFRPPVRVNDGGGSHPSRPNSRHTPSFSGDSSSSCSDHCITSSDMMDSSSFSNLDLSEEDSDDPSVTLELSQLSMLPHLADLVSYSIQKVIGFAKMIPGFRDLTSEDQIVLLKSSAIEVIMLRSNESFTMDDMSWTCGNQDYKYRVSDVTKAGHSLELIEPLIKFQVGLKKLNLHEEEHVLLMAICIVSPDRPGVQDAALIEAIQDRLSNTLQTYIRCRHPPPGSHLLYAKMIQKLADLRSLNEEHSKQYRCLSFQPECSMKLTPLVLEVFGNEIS
# Sequence of Retinoic acid receptor RXR-alpha (Homo sapiens) (P19793 whole entry, looked up): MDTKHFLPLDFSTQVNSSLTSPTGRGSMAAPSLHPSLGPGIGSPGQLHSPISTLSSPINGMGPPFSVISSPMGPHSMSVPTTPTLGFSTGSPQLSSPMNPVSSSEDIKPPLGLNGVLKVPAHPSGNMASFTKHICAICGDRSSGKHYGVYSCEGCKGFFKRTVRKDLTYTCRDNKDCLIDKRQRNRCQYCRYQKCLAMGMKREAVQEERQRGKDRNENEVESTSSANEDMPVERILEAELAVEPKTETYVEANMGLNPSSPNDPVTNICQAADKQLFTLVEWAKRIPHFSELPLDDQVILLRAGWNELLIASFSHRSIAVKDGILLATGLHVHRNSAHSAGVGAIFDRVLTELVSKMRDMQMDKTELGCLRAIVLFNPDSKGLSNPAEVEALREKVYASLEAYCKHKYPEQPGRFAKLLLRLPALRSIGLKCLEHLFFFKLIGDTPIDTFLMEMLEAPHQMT
# Sequence of Bile acid receptor (Homo sapiens) (Q96RI1 whole entry, looked up): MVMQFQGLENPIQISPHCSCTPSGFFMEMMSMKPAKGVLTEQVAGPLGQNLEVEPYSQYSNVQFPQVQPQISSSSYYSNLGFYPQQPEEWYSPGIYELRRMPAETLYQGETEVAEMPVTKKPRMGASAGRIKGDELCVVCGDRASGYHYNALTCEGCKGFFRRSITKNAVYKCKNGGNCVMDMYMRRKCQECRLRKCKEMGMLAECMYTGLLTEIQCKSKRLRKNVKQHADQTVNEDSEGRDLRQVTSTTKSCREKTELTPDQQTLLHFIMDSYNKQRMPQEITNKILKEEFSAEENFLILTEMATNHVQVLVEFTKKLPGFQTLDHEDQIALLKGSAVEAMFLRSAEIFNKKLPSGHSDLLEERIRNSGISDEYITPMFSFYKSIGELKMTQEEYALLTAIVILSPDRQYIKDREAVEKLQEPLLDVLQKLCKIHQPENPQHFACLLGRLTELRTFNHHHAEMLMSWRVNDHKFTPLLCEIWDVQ
SMILES,Potency [1],Potency [2],Potency [3],Potency [4],Potency [5],Potency [6],Potency [7],Potency [8],Potency [9],Potency [10],Potency [11],Potency [12],Potency [13],Potency [14],Potency [15],Potency [16],Potency [17],Potency [18],Potency [19]
CCCCCCCCCCC[C@@H](C[C@@H]1OC(=O)[C@H]1CCCCCC)OC(=O)[C@H](CC(C)C)NC=O,inactive,inactive,inactive,inactive,11.9 µM (active),16.8 µM (active),inactive,inactive,inactive,–,–,–,–,–,–,–,–,–,–
CCc1oc2ccccc2c1C(=O)c1cc(I)c(O)c(I)c1,–,–,–,–,inactive,11.9 µM (active),inactive,–,–,inactive,–,–,–,–,–,–,–,–,–
Clc1sc(Cl)c(Cl)c1Cl,inactive,inactive,–,inactive,inactive,inactive,inactive,inactive,inactive,inactive,inactive,inactive,inactive,inactive,–,–,–,–,–
Clc1nnc(Cl)c2ccccc12,inactive,inactive,inactive,inactive,–,–,inactive,inactive,–,inactive,inactive,inactive,–,inactive,inactive,inactive,–,–,–
O=C(O)c1cc(N=Nc2ccc([N+](=O)[O-])cc2)ccc1O,–,inactive,30.3 µM (active),–,inactive,inactive,inactive,inactive,–,inactive,inactive,–,inactive,–,inactive,inactive,inactive,–,–
Cc1cc(C)c(/C=C2\C(=O)Nc3ccccc32)[nH]1,–,15 µM (active),inactive,–,inactive,inactive,inactive,inactive,–,inactive,inactive,–,inactive,–,inactive,inactive,–,–,–
COC(C)=O,inactive,inactive,inactive,–,inactive,–,inactive,inactive,inactive,inactive,inactive,–,inactive,inactive,inactive,–,–,inactive,–
COc1cccc2c1C(=O)c1c(O)c3c(c(O)c1C2=O)C[C@@](O)(C(C)=O)C[C@@H]3O[C@H]1C[C@H](N)[C@H](O)[C@H](C)O1,–,–,55.3 µM (active) and 2.4 nM (active),–,13.8 µM (active) and 15 µM (active),30.8 µM (active) and inactive,inactive,–,–,55.3 µM (active) and inactive,24.7 µM (active) and 33.5 µM (active),–,inactive,–,–,34.9 µM (active),0.952 µM (active),–,–
O=C1c2ccccc2C(=O)N1SC1CCCCC1,–,–,inactive,–,48.5 µM (active) and 54.5 µM (active),27.3 µM (active),–,–,–,inactive,48.9 µM (active) and 49 µM (active),inactive,48.9 µM (active),–,–,54.9 µM (active),43.6 µM (active),–,inactive
c1ccsc1,inactive,inactive,inactive,inactive,inactive,–,inactive,inactive,–,inactive,inactive,inactive,inactive,inactive,inactive,inactive,–,–,–
CCCCNS(=O)(=O)c1ccc(C)cc1,inactive,inactive,inactive,–,inactive,–,inactive,inactive,inactive,–,inactive,–,inactive,inactive,inactive,inactive,–,–,–
Nc1ccc(C(=O)O)c(O)c1,inactive,inactive,inactive,inactive,inactive,inactive,inactive,inactive,inactive,inactive,inactive,inactive,inactive,–,inactive,inactive,inactive,inactive,inactive
O=C(c1ccc(O)c(O)c1)c1ccc(O)cc1O,–,–,–,–,inactive,21.6 µM (active),inactive,inactive,–,inactive,–,–,inactive,–,inactive,inactive,inactive,–,–
Cl[Si](Cl)(c1ccccc1)c1ccccc1,inactive,–,inactive,inactive,inactive,inactive,inactive,inactive,inactive,inactive,inactive,inactive,–,–,–,inactive,–,inactive,–
CCCCOC(=O)CO,inactive,inactive,–,inactive,–,inactive,inactive,inactive,inactive,inactive,inactive,inactive,inactive,–,–,inactive,–,–,–
CCN(CC)c1ccc2c(-c3ccc(S(=O)(=O)O)cc3S(=O)(=O)[O-])c3ccc(=[N+](CC)CC)cc-3oc2c1,–,inactive,inactive,inactive,–,–,–,inactive,inactive,–,–,inactive,–,inactive,–,–,–,inactive,inactive
CCOC(=O)NNc1ccc(N(CC)CC(C)O)nn1 (stereo unspecified),inactive,inactive,inactive,inactive,–,inactive,inactive,inactive,inactive,inactive,inactive,–,inactive,–,inactive,–,inactive,inactive,inactive
Nc1ccc(NCCO)c([N+](=O)[O-])c1,inactive,inactive,inactive,–,–,–,inactive,inactive,inactive,inactive,inactive,–,inactive,–,inactive,inactive,–,–,–
